SKN-1 block: C. elegans SKN-1 inhibition. inhibition, % at 21.8 µM. 360,000 compounds, 0.49% hits. C. elegans VP596 Pgst-4::GFP/RFP ratio, acrylamide-induced, 24 h;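 active means interference check ratio from 0.5 to 1.5 plus GFP to RFP signal ratio inhibition reaching or exceeding a fixed threshold, cut at about 30% in these data, passing the limit was not always enough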
PG9 binder: small molecules binding HIV-1 gp120 antibody PG9. TR-FRET gp120-PG9 antibody binding. inhibition, % at 6.7 µM. 360,000 compounds, 0.43% hits. AID 624416; in the data active means inhibition above about 8.5%
RAM inhibit: inhibitors of the yeast RAM network | 190,000 compounds, 1.8% hits | inhibition, % at 50 µM | S. cerevisiae dse1pr::URA3 reporter, 5-FOA growth OD615, 2 d; analog-sensitive cbk1-as2 kinase mutant strain;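 active means inhibition above a set limit, 3 SD over mean compound inhibition, cut at about 8.4% in these data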;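 further: inhibition rescues growth on 5-FOA so higher OD means more RAM inhibition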
EP2 antag: blocks the human prostaglandin E2 receptor EP2; inhibition, % at 25 µM; 260,000 compounds, 0.52% hits; C6 glioma cells expressing human EP2, cAMP TR-FRET; cells stimulated with saturating PGE2;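 active means percent inhibition above 40 after rounding to a whole number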;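 further: rat C6 glioma host cells with rolipram phosphodiesterase inhibitor present; the protocol text gives 20 µM as final concentration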
EP2 modulator: modulates human prostaglandin E2 receptor EP2 signaling; P43116; EP2-expressing cells, cAMP HTRF FRET, PGE2 co-stimulation; induction, % at 25 µM; 260,000 compounds, 0.83% hits; AID 940;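 active means compounds whose cAMP rise, as percent of the full-agonist control response, exceeds 60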;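 further: rat C6 glioma line stably carrying human EP2 under a CMV promoter; the protocol text gives 20 µM as final concentration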
NR1D1 modulator: modulators of human Rev-erb alpha DNA binding. AID 1259318. 370,000 compounds, 0.79% hits. Rev-erbα–FITC-DNA binding, fluorescence polarization, 90 min. activity, % at 10 µM;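 active means activity above about 14%, limit read from the data; passing the limit was not always enough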
Target sequence (P20393 whole entry, looked up): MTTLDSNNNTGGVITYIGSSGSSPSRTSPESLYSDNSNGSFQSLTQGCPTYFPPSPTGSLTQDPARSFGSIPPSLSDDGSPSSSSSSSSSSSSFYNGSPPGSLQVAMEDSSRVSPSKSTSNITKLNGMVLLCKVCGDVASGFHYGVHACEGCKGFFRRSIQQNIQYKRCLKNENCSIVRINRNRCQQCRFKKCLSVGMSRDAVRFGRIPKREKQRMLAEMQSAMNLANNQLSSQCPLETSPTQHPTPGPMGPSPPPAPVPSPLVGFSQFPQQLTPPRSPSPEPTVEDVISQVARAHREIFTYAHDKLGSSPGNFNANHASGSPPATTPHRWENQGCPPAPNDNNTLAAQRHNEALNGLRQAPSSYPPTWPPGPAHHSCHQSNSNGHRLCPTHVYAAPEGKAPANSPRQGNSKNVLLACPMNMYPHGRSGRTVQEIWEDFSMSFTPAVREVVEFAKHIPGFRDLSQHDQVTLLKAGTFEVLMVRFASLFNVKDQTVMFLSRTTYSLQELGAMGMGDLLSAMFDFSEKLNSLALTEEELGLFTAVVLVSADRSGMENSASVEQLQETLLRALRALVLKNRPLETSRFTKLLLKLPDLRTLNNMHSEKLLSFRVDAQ
Large screens that a line does not name were inactive; ! = a repeat was not active. This is a sample that favours compounds with a hit; in the whole collection about 2.9% have one here.

CCc1ccccc1NC(=O)CSc1nnnn1-c1ccc(OC)cc1OC	none (no result: SKN-1 block, PG9 binder, RAM inhibit, NR1D1 modulator)
O=C(c1ccc(Cn2cccn2)o1)N1CCC2(CC1)Nc1ccccc1-n1cccc12	none (no result: SKN-1 block, PG9 binder, RAM inhibit, EP2 antag, NR1D1 modulator)
Cc1cc(C)c2cc(C(c3nnnn3C3CCCCC3)N3CCCCC3)c(=O)[nH]c2c1 (configuration not stated)	none (no result: SKN-1 block, PG9 binder, RAM inhibit, NR1D1 modulator)
COc1ccc(-c2nc(C#N)c(NCCCN(C)C)o2)cc1OC	none
CCOc1cc(/C=C2\C(=O)NC(=O)N(c3cccc(Br)c3)C2=O)ccc1O	EP2 antag 98 (no result: SKN-1 block, PG9 binder, RAM inhibit, NR1D1 modulator)
N#CCC(=O)Nc1ccc(C(=O)OCC(=O)Nc2ccccc2Sc2ccccc2)cc1	RAM inhibit 8.4
CCCNC(=O)Cn1c(=O)/c(=C\c2ccc(-c3ccc([N+](=O)[O-])cc3)o2)s/c1=C\C(=O)C(C)(C)C	RAM inhibit 9.7 (no result: PG9 binder, NR1D1 modulator)
Cc1cnc(NC(=O)CSc2nnc(-c3ccc(Cl)cc3)n2C)s1	none (no result: SKN-1 block, PG9 binder, RAM inhibit, NR1D1 modulator)
Cc1cccc(N2CCN(C(=O)C3(S(=O)(=O)c4ccc(Cl)cc4)CC3)CC2)c1C	RAM inhibit 8.6
COc1ccc2[nH]c(=O)c(CN(Cc3cccs3)C(c3nnnn3C(C)(C)C)C(C)C)cc2c1 (configuration not stated)	EP2 modulator 69 (no result: SKN-1 block, PG9 binder, RAM inhibit, NR1D1 modulator)
COC(=O)c1cc2ccsc2n1Cc1nc(-c2cccc(Cl)c2)oc1C	EP2 modulator 61
Cc1ccc(S(=O)(=O)N(C)C)cc1NC(=O)COC(=O)/C=C/c1ccc2c(c1)OCO2	RAM inhibit 9.3
CCOC(=O)c1c(CCl)nc2ccccc2c1-c1ccccc1	EP2 modulator 87 (no result: RAM inhibit)
O=C(O)c1ccc2ccc3ccccc3c2c1	SKN-1 block 41.2 (no result: RAM inhibit, EP2 antag, EP2 modulator)
Cc1ccc(CNC(=O)Cn2ncc3c4oc(C)cc4n(C)c3c2=O)o1	none (no result: SKN-1 block, PG9 binder, RAM inhibit, NR1D1 modulator)
CCc1ccc2[nH]c(=O)c(CN(Cc3ccc(OC)cc3)C(=O)Nc3ccc(OC)cc3)cc2c1	none (no result: SKN-1 block, PG9 binder, RAM inhibit, NR1D1 modulator)
COc1ccc(S(=O)(=O)N2CCC(C(=O)Nc3ccccc3C)CC2)cc1C	none (no result: SKN-1 block, PG9 binder, RAM inhibit, NR1D1 modulator)
COc1ccc(CCNc2nc(-c3ccco3)cc(C(F)(F)F)n2)cc1OC	RAM inhibit 10
O=[N+]([O-])c1cc(S(=O)(=O)N2CCCC2)ccc1NCCc1ccccc1	RAM inhibit 9.7
CCOC12NC(=O)CC(=O)N1C(c1ccccc1)=CS2 (configuration not stated)	RAM inhibit 9.9
Cc1ccccc1OCC(=O)Nc1ccc2c(c1)Cc1ccccc1-2	none (no result: PG9 binder)
CCCc1cc(C(=O)Nc2nccs2)cs1	SKN-1 block 33
COc1cccc(C(=O)CSc2nnc(-c3ccco3)n2C)c1	none (no result: SKN-1 block, PG9 binder, RAM inhibit, NR1D1 modulator)
CCOc1ccc(OCC)c(NC(=O)CSc2nc3cc(C)cc(C)c3cc2C#N)c1	none (no result: SKN-1 block, PG9 binder, RAM inhibit, NR1D1 modulator)
N#CC(C#N)=C1C=CC=CN1/C(=C\c1ccccc1)C(=O)c1cccs1	EP2 antag 49.5
CCOc1ccc(Cl)cc1S(=O)(=O)N1CCN(c2ccc(C)c(C)c2)CC1	none
CCOC(=O)C1=C(Nc2ccccc2)CC(C)(O)C(C(=O)OCC)C1c1ccc(Cl)cc1 (configuration not stated)	SKN-1 block 44.2!
CCC(c1nnnn1Cc1ccco1)N(Cc1cc2cc(C)cc(C)c2[nH]c1=O)C1CCCC1 (configuration not stated)	none (no result: SKN-1 block, PG9 binder, RAM inhibit, NR1D1 modulator)
COc1ccc(-c2nc(-c3ccc(Br)o3)no2)cc1	none
O=C(Nc1ccccn1)c1ccc(C(=O)Nc2ccccn2)cc1	none (no result: PG9 binder, RAM inhibit, EP2 antag, EP2 modulator, NR1D1 modulator)
CNC(=S)N(CCc1ccc(S(N)(=O)=O)cc1)C1CC(=O)N(c2ccccc2F)C1=O (configuration not stated)	RAM inhibit 9.4
Cc1cc(/C=C2/NC(=O)N(Cc3ccccc3F)C2=O)c(C)n1C(C)C	RAM inhibit 9.1
CC(CCc1ccccc1)NC(=O)c1nnc(Cc2ccc(Cl)cc2)o1 (configuration not stated)	RAM inhibit 8.7
COc1ccc(NC(=O)COC(=O)C2CCN(C(=O)c3ccc(Cl)cc3)CC2)c([N+](=O)[O-])c1	none (no result: RAM inhibit, EP2 antag, EP2 modulator)
Cc1cc(-c2cncnc2C2CCCN(C(=O)c3cccnc3)C2)on1 (configuration not stated)	none (no result: SKN-1 block, PG9 binder, RAM inhibit, EP2 antag, NR1D1 modulator)
COc1ccc(NC(=O)CSc2nnc(-c3cc(OC)c(OC)c(OC)c3)n2C)cc1	none (no result: SKN-1 block, PG9 binder, RAM inhibit, NR1D1 modulator)
Cc1nn(C)c(C)c1CNC(=O)c1cnn2c1NC(c1ccccc1)CC2C(F)(F)F (configuration not stated)	none
COc1ccc(CNC(=O)COC(=O)CCCOc2ccc(Cl)cc2Cl)cc1	RAM inhibit 9.6
CCc1ccc2[nH]c(=O)c(CN(C(=S)NCC3CCCO3)C3CCCCC3)cc2c1 (configuration not stated)	none (no result: SKN-1 block, PG9 binder, RAM inhibit, NR1D1 modulator)
COCCCn1c(SCc2nc3ccccc3c(=O)[nH]2)nc2ccccc2c1=O	RAM inhibit 9.5
CCCNC(=O)Cn1c(=O)/c(=C/c2ccc(-c3cccc([N+](=O)[O-])c3)o2)s/c1=C\C(=O)C(C)(C)C	none (no result: RAM inhibit, EP2 antag, EP2 modulator)
COc1cc(C(=O)Nc2ccc(CCC3CCN(C)CC3C)cc2)cc(OC)c1OC (configuration not stated)	none (no result: SKN-1 block, PG9 binder, RAM inhibit, EP2 antag, NR1D1 modulator)
Cc1ccc(-c2csc(Nc3ccccn3)n2)cc1	none (no result: RAM inhibit)
COCCNc1cc(C)nc2cc(-c3ccc(C)cc3)nn12	EP2 modulator 62.1
COc1ccc(OC)c(S(=O)(=O)N2CCC(C(=O)NCCO)CC2)c1	none (no result: SKN-1 block, PG9 binder, RAM inhibit, NR1D1 modulator)
Cc1ccc(S(=O)(=O)NCCCCC(NC(=O)OC(C)(C)C)C(=O)O)cc1 (configuration not stated) (tested in a mixture with another compound)	SKN-1 block 35.1
CCOc1ccc2nc(N(CCN(C)C)C(=O)c3cc4ccccc4cc3OC)sc2c1	SKN-1 block 38 (no result: PG9 binder, RAM inhibit, EP2 antag, EP2 modulator, NR1D1 modulator)
Cc1ccc(C(=O)N/C(=C\c2ccccc2)C(=O)OCc2ccccc2)cc1	RAM inhibit 9.5
CCOc1ccc2sc(C)nc2c1	none (no result: SKN-1 block, PG9 binder, RAM inhibit, NR1D1 modulator)
Cc1ccc(C2CC(C(F)(F)F)n3nc(C(=O)NCc4c(C)nn(C)c4C)c(Cl)c3N2)cc1 (configuration not stated)	SKN-1 block 46
COC(=O)C1=C(C(=O)OC)SC(=C2C(=S)C(C)(C)Nc3c(C)cc(C)cc32)S1	none (no result: SKN-1 block, PG9 binder, RAM inhibit, NR1D1 modulator)
O=C(CN1CCCC1)Nc1ccccc1C(=O)c1ccccc1	none (no result: RAM inhibit)
COc1ccc(OC)c(-c2cc(C(=O)O)c3cc4ccccc4cc3n2)c1	EP2 antag 55 (no result: RAM inhibit)
CCC(C)(C)NC(=O)C(c1ccncc1)N(C(=O)c1csnn1)c1ccc(C)cc1C (configuration not stated)	none (no result: SKN-1 block, PG9 binder, RAM inhibit, NR1D1 modulator)
Cc1nn(C)c(C)c1-c1cc(C(=O)NC2(c3cccc(F)c3)CCCC2)[nH]n1	none (no result: SKN-1 block, PG9 binder, RAM inhibit, NR1D1 modulator)
O=C(CCCl)N1c2ccccc2Sc2ccccc21	EP2 modulator 70 (no result: SKN-1 block, PG9 binder, RAM inhibit, NR1D1 modulator)
CCc1ccccc1NC(=O)CSc1nc2sc(C)c(C)c2c(=O)[nH]1	none (no result: SKN-1 block, PG9 binder, RAM inhibit, NR1D1 modulator)
Cn1c(=O)c2[nH]c(CN3CCCCC3)nc2n(C)c1=O	none (no result: RAM inhibit, EP2 antag, EP2 modulator)
COc1ccc(C2CC(=O)C3=C(C2)NC(C)=C(C(=O)OC2CCCC2)C3c2ccc(C)o2)cc1OC (configuration not stated)	EP2 antag 40 (no result: SKN-1 block, PG9 binder, RAM inhibit, NR1D1 modulator)
Cc1ccc(C)c2nc(SCC(=O)NCc3cccs3)c(C#N)cc12	none
Cn1c(=NC(=O)c2ccc(S(=O)(=O)N3CCCc4ccccc43)cc2)sc2cc(S(C)(=O)=O)ccc21	RAM inhibit 10
N#CCSc1nnc(COc2cccc3ccccc23)n1-c1cccc(Cl)c1	EP2 modulator 71.5!
Cc1ccc(S/C=C\C(=O)c2ccccc2)cc1	SKN-1 block 42.5
CCOCCCNC(=O)c1cc2c(-c3ccc(Cl)cc3)nn(C)c2s1	RAM inhibit 9.0

Source: PubChem (several laboratories)
